Measured values from PubChem BioAssay AID2284339 (EPA ToxCast).
The source made the active and inactive calls. Rule for the calls: active = hit-call score of the fitted dose curve at least 0.9, where 1 is the maximum; inactive = score below 0.9.

The molecules below were run on NCBI gene 100038242 (assay: CCTE_GLTED_xDIO3: CCTE's Xenopus Iodothyronine Deiodinase Type 3 (xDIO3) Inhibition Assay, Great Lakes Toxicology and Ecology Division (GLTED) Lab).
Protocol: CCTE_GLTED_xDIO3 is a cell-free, single-readout assay designed to test the inhibitory activity of chemicals toward Xenopus (frog) iodothyronine Deiodinase Type 3 (DIO3) enzyme. Enzyme is incubated in presence of test chemical for 3 hours during which uninhibited enzyme liberates free iodide from substrate. Free iodide is measured in a second step using the Sandell-Kolthoff method.CCTE_GLTED_xDIO3 is the assay component measured from the CCTE_GLTED_xDIO assay. It is designed to make measurements of enzyme activity, a form of enzyme reporter, as detected with absorbance signals by spectrophotometry.Data from the assay component CCTE_GLTED_xDIO3 was analyzed at the assay endpoint CCTE_GLTED_xDIO3 in the positive analysis fitting direction relative to DMSO as the negative control and baseline of activity. Using a type of enzyme reporter, loss-of-signal activity can be used to understand deiodinase Type 3 activity. To generalize the intended target to other relatable targets, this assay endpoint is annotated to the 'deiodinase' intended target family, where the subfamily is 'deiodinase Type 3'.
[…]
With `O=C(O)C(F)(F)C(F)(F)C(F)(F)C(F)(F)C(F)(F)C(F)(F)C(F)(F)C(F)(F)Cl` the outcome was “inactive”. `O=C(O)C(F)(F)OC(F)(F)C(F)(F)OC(F)(F)C(F)(F)OC(F)(F)C(F)(F)C(F)(F)C(F)(F)F` was tested, and the AC50 was 72.2 µM (active). `C=CC(=O)OCC(F)(F)C(F)(F)C(F)(F)C(F)(F)C(F)(F)C(F)(F)C(F)(F)C(F)F` was tested, and the AC50 was 20.7 µM (active). `C=CC(=O)OCCC(F)(F)C(F)(F)C(F)(F)C(F)(F)F` was tested, and the AC50 was 24.4 µM (active). In the case of `O=C(Cl)C(F)(F)C(F)(F)C(F)(F)C(F)(F)C(F)(F)C(F)(F)C(F)(F)C(F)(F)F`, the outcome is reported as “inactive”. For `COc1cc(O)c(CC=C(C)C)c(O)c1C(=O)/C=C/c1ccc(O)cc1`, the AC50 was 0.16 µM (active). For `C=C(C)C(=O)OCC(F)(F)C(F)(F)C(F)(F)F`, the outcome was “inactive”. For `OC(O)(C(F)C(O)(O)C(F)(F)F)C(F)(F)F`, the AC50 was 19.8 µM (active). In the case of `O=C(O)C(F)(F)C(F)(F)C(F)(F)C(F)(F)C(F)(F)C(F)(F)C(F)(F)C(F)(F)C(F)(F)C(F)(F)C(F)(F)C(F)(F)F`, the outcome is reported as “inactive”. For `C=CC(=O)OCC(F)(F)C(F)(F)C(F)(F)COC(=O)C=C`, the AC50 was 33.5 µM (active). With `C=C(C)C(=O)OCC(F)(F)C(F)(F)C(F)(F)C(F)F` the AC50 was 17.7 µM (active). `C=CC(=O)OCC(F)(F)C(F)(F)C(F)(F)C(F)(F)COC(=O)C=C` was tested, and the AC50 was 15.9 µM (active). `O=P(O)(O)CCC(F)(F)C(F)(F)C(F)(F)C(F)(F)C(F)(F)C(F)(F)C(F)(F)C(F)(F)F` was tested, and the outcome was “inactive”. In the case of `O=C(O)C(F)(F)C(F)(F)C(F)(F)C(F)(F)C(F)(F)C(F)(F)C(F)(F)C(F)(F)C(F)(F)C(F)F`, the AC50 is reported as 161 µM (active).
